An excerpt weighted towards active compounds, which were near 19% of everything screened.
HT1080 IDH1KD tx – HT-1080 IDH1 knockdown cell toxicity (counter line) | HT-1080 IDH1 knockdown viability, ATP luminescence, 48 h | Potency, µM (series often up to 46.1 µM), for the others: at the highest dose activity, negative = toxicity, usual class: cytotoxic | 360,000 compounds, 2% hits;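 also: potency is read from the fitted curve at half-maximal effect; 0% = DMSO wells and -100% = cell-free medium wells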
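CellTiter-Glo luminescence after 48 h compound exposure at 37 degrees C of IDH1-knockdown HT-1080 cells in 5% FBS RPMI. %Activity scaled between DMSO wells and cell-free media wells, with curves fitted and assigned curve classes.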
HT1080-NT tox – kills 2HG-producing HT-1080-NT fibrosarcoma cells; HT-1080-NT fibrosarcoma viability, CellTiter-Glo ATP luminescence, 48 h; Potency, µM (highest dose often 46.1 µM), inactives show top-dose activity, negative = less viability, most hits filed as cytotoxic; 360,000 compounds, 1.6% hits; AID 686970;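 also: NT is the 2HG producing partner of a matched IDH1 knockdown line; potency is read from the fitted curve at half-maximal effect; 0% = DMSO-treated cells and -100% = media-only wells without cells; nearly all actives have a fitted effect of over 55% in size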
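Fibrosarcoma NT cells, 750 per well in 5% FBS RPMI, were exposed to compound for 48 hours. Viability: CellTiter-Glo luminescence.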
TDP1 cell CPT – growth inhibition of DT40 Tdp1-/-;hTDP1 cells with camptothecin (screen for TDP1 inhibitors). chicken DT40 Tdp1-/-;hTDP1 cells + 20 nM CPT, ATP luminescence, 48 h. Potency, µM (highest dose often 46.2 µM), without a hit: at the top dose activity change, negative = growth inhibition, hits mostly inhibitors. 420,000 compounds, 12% hits. AID 686979; also: potency is read from the fitted curve at half-maximal effect; nearly all actives have a fitted effect of over 55% in size
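Cell growth measured by CellTiter-Glo luminescence after a minimum 48 h, 37 C compound exposure with 20 nM CPT in Tdp1-knockout DT40 cells stably expressing hTDP1, seeded 400/well; qHTS titration format.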
TDP1 cell noCPT – qHTS for Inhibitors of human tyrosyl-DNA phosphodiesterase 1 (TDP1): qHTS in cells in absence of CPT; DT40 Tdp1-/- hTDP1 cells, no CPT, ATP luminescence, 48 h; Potency, µM (series often up to 46.2 µM), without a hit: top-dose activity change, negative = growth inhibition, actives largely listed as inhibitors; 420,000 compounds, 15% hits; AID 686978, 2013; also: potency is read from the fitted curve at half-maximal effect; nearly all actives have a fitted effect of over 55% in size
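Chicken DT40 Tdp1-/- cells complemented with human TDP1, screened without camptothecin (DMSO vehicle only), 400 cells/well. Compounds pin-transferred, cells incubated at 37 °C for at least 48 hr. Growth read as ATP-dependent luminescence (CellTiter-Glo, 30 min at RT).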
IL-1B inflam inh – inflammasome signaling inhibition, IL-1 beta readout; THP-1 LPS/ATP IL-1B secretion, AlphaLISA, 16 h; stronger effect = lower value; activity change, % at 57.5 µM; 360,000 compounds, 4.7% hits; AID 743279; in the data active = activity change below about -50%; inconclusive = mostly about -30% to -49%
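Secreted IL-1B measured by AlphaLISA bead assay after 16 h compound exposure of THP-1 cells; compounds (final up to 57.5 uM) added 1 h before LPS (250 ng/mL) and ATP (1.25 mM) stimulation; lower signal means less secretion.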
* = called active by the depositor. Unless noted, calls follow the shape of the dose curve; as a rule, active = well fitted curve in the direction sought with a large enough effect; inconclusive = small, poorly fitted or top-dose-only effect, or another doubt; inactive = no such curve, though single readings can be large; an effect the other way counts as inactive or inconclusive. Unless noted, % is scaled to controls: 0 for no effect and ±100 for the full control effect.

Screening CCCCCCCCCCCCCCCC[N+](C)(C)Cc1ccccc1 returned TDP1 cell CPT 1.2µM* and TDP1 cell noCPT 0.94µM*.
`COc1ccc(F)c(CN2CCC3(CCC(CNC(=O)c4cc(C)nn4C)O3)CC2)c1` (stereo not drawn) gave TDP1 cell CPT inconclusive and TDP1 cell noCPT 15µM*.
COc1ccc2[nH]c(C)c(CCNS(=O)(=O)c3cc(F)ccc3OC)c2c1 was read as TDP1 cell CPT 3% and TDP1 cell noCPT -28%.
Cc1scc(-c2n[nH]c(=S)n2C(C)c2ccccc2)c1C (stereo not drawn) was read as HT1080 IDH1KD tx 3%, HT1080-NT tox 8%, TDP1 cell CPT inconclusive, TDP1 cell noCPT 16µM* and IL-1B inflam inh 8.
Screening COc1ccccc1C(CC(N)=O)c1ccco1 (stereo not drawn) returned HT1080 IDH1KD tx 8%, HT1080-NT tox 4%, TDP1 cell CPT -11%, TDP1 cell noCPT -13% and IL-1B inflam inh 0.
`Cc1ccc2c(c1)C(=O)C(=O)N2CCCOc1ccccc1` gave HT1080 IDH1KD tx -11%, HT1080-NT tox -2%, TDP1 cell CPT 1µM*, TDP1 cell noCPT 2.1µM* and IL-1B inflam inh 0.
`CC(C)(C)OC(=O)C[C@@H]1C/C=C\C[C@@H](CC(=O)N(CCO)Cc2ccccc2)C(=O)N2CCC[C@H]2COC1=O` gave HT1080 IDH1KD tx 11%, HT1080-NT tox 10%, TDP1 cell CPT inconclusive, TDP1 cell noCPT inconclusive and IL-1B inflam inh 1.
Screening COc1ccc(OC)c(C2=Nn3c(nnc3-c3ccncc3)SC2)c1 returned HT1080 IDH1KD tx -6%, HT1080-NT tox inconclusive, TDP1 cell CPT inconclusive, TDP1 cell noCPT inconclusive and IL-1B inflam inh -13.
Screening CCOC(=O)c1cc([N+](=O)[O-])sc1NC(=O)c1ccc(S(=O)(=O)N2CC3(C)CC2CC(C)(C)C3)cc1 (stereo not drawn) returned HT1080 IDH1KD tx -10%, HT1080-NT tox 5%, TDP1 cell CPT 2.3µM*, TDP1 cell noCPT 2.6µM* and IL-1B inflam inh 56.
Screening COC(=O)c1sc(N2C(=O)c3oc4ccccc4c(=O)c3C2c2ccc(O)cc2)nc1C (stereo not drawn) returned TDP1 cell CPT -19% and TDP1 cell noCPT -2%.
CCOC(=O)C1CCC(CN(Cc2ccccc2C)S(=O)(=O)c2ccc([N+](=O)[O-])cc2)CC1 (stereo not drawn) was read as HT1080 IDH1KD tx 2%, HT1080-NT tox 5%, TDP1 cell CPT inconclusive, TDP1 cell noCPT inconclusive and IL-1B inflam inh -6.
Screening CCCCNC(=S)N1CCn2cccc2C1c1ccc(F)cc1 (stereo not drawn) returned HT1080 IDH1KD tx inconclusive, HT1080-NT tox inconclusive, TDP1 cell CPT 16µM*, TDP1 cell noCPT inconclusive and IL-1B inflam inh -86*.
Cc1ccc(-n2ncc3c(NCCCn4ccnc4)ncnc32)c(C)c1 was read as HT1080 IDH1KD tx 0%, HT1080-NT tox -12%, TDP1 cell CPT inconclusive, TDP1 cell noCPT inconclusive and IL-1B inflam inh 20.
For CC(C)n1c(=O)c2ccccc2n1Cc1cn(Cc2cccs2)nn1 the results were HT1080 IDH1KD tx 1%, HT1080-NT tox 17%, TDP1 cell CPT 4%, TDP1 cell noCPT -18% and IL-1B inflam inh -9.
Screening Cc1cc(OCC(=O)NC(Cc2c[nH]c3ccccc23)C(=O)O)ccc1Cl (stereo not drawn) returned TDP1 cell CPT 7% and TDP1 cell noCPT -2%.
NC(C(=O)O)c1cccc(O)c1 (stereo not drawn) was read as TDP1 cell CPT 10% and TDP1 cell noCPT -11%.
Screening C[C@@H]1CN([C@@H](C)CO)C(=O)c2cc(NC(=O)Nc3ccccc3)ccc2O[C@H]1CN(C)C(=O)Nc1cccc2ccccc12 returned HT1080 IDH1KD tx 0%, HT1080-NT tox 15%, TDP1 cell CPT 13µM*, TDP1 cell noCPT 18µM* and IL-1B inflam inh -1.
